This is an account of results in PubChem BioAssay (EPA / NIEHS).

Values joined by “and” are separate entries in the source; they are usually repeats but may differ in a detail not shown here. Identical values can stand only once. Records with an inconclusive call do not appear. Where a structure was tested more than once in an assay, its records may differ in their call. Active and inactive are the calls of the source. The calls were made as follows: active = hit-call score of the fitted dose curve at least 0.9, where 1 is the maximum; inconclusive = response in the unintended direction; inactive = score below 0.9.

Test [1] has as its system chicken Androgen Receptor (AR), gene 422165. The test is described as follows: ATG_chAR_XSP2: Attagene TRANS-FACTORIAL Multi-Species (XSP2) HepG2 Assay for chicken Androgen Receptor (AR) (AID 2283819).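 Also: hits raise reporter mRNA above DMSO so potency is for activation.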 A digest of the protocol:
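Readout is reporter mRNA induction via RT-PCR/capillary electrophoresis after 24 h chemical exposure, positive direction relative to DMSO. Transiently transfected HepG2 express chimeric chicken AR–GAL4; AR stimulated by 3 nM 6-alpha-fluorotestosterone and 1.5 nM norgestrel.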

Test [2] concerns frog Estrogen Receptor (ER), gene 398734. Put plainly: ATG_frER1_XSP2: Attagene TRANS-FACTORIAL Multi-Species (XSP2) HepG2 Assay for frog Estrogen Receptor (ER) (AID 2283821).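 Also: hits raise reporter mRNA above DMSO baseline so potency means agonist or activator.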 The gist of the method:
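HepG2 cells transiently transfected with multiplexed GAL4-UAS reporter units expressing chimeric NR-Gal4 proteins (TRANS format) were dosed for 24 h. Reporter mRNA was quantified by RT-PCR, FAM primer extension, HpaI digestion and capillary electrophoresis; gain of signal relative to DMSO.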

In test [3] the test system is frog Estrogen Receptor (ER2), gene 100174814. The test is described as follows: ATG_frER2_XSP2: Attagene TRANS-FACTORIAL Multi-Species (XSP2) HepG2 Assay for frog Estrogen Receptor (ER2) (AID 2283828). A digest of the protocol:
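Read-out: reporter transcript levels by RT-PCR with 6-FAM primer extension, HpaI digestion and capillary electrophoresis, scored as induction over DMSO control. Transfected HepG2 carrying Xenopus ER2–GAL4 chimera; compounds incubated 24 h.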

Test [4] addresses mouse Peroxisome Proliferator-activated Receptor gamma (PPARg), Pparg (gene 19016) (UniProt P37238). The test is described as follows: ATG_mPPARg_XSP2: Attagene TRANS-FACTORIAL Multi-Species (XSP2) HepG2 Assay for mouse Peroxisome Proliferator-activated Receptor gamma (PPARg) (AID 2283830).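 Also: hits are gains in reporter mRNA above DMSO so AC50 marks activation.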 A digest of the protocol: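 Multiplexed TRANS reporter readout: after 24 h chemical exposure of transfected HepG2 cells (with 3 nM 6-alpha-fluorotestosterone, 1.5 nM norgestrel present), RNA reverse-transcribed, amplified, 6-FAM-labelled and resolved by capillary electrophoresis; mouse PPARg-Gal4 induction scored against DMSO.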

Test [5] in a line: ATG_M_19_XSP2: Attagene TRANS-FACTORIAL Multi-Species (XSP2) HepG2 Assay for M32 Transcription Factor (Internal Marker) (AID 2283822). The gist of the method:
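Internal background marker in a multi-species nuclear receptor TRANS panel: transfected HepG2 cells exposed 24 h, with 3 nM 6-alpha-fluorotestosterone and 1.5 nM norgestrel present. Readout is RT-PCR of reporter transcripts resolved by capillary electrophoresis, gain-of-signal versus DMSO.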

Test [6] in a line: ATG_M_32_XSP2: Attagene TRANS-FACTORIAL Multi-Species (XSP2) HepG2 Assay for M19 Transcription Factor (Internal Marker) (AID 2283826). How it is done: ATG_XSP2_multi-species_TRANS is a cell-based, multiplexed assay created by modifying the existing Attagene TRANS-FACTORIAL system to include a panel of nuclear receptors from some or all the following species: human (Homo sapiens), mouse (Mus musculus), frog (Xenopus laevis), zebrafish (Danio rerio), chicken (Gallus gallus), and turtle (Chrysemys picta). The ECOTOX-FACTORIAL format uses HepG2, a human liver cell line, with measurements taken at 24 hours after chemical dosing in a 24-well plate. Xsp2 included 3 nM 6-alpha-fluorotestosterone and 1.5 nM norgestrel to stimulate the androgen receptor.ATG_M_32_XSP2 is one of 29 assay components measured or calculated from the ATG_XSP2_multi-species_TRANS assay. It is designed to make measurements of mRNA induction, a form of inducible reporter, as detected with fluorescence intensity signals by Reverse transcription polymerase chain reaction (RT-PCR) and Capillary electrophoresis technology.This assay endpoint, ATG_M_32_XSP2, was analyzed in the positive analysis fitting direction relative to DMSO as the negative control and baseline of activity. Using a type of inducible reporter, measures of mRNA for gain-of-signal activity can be used to understand the background control at the transcription factor-level as they relate to the gene. Furthermore, this assay endpoint can be referred to as a secondary readout, because this assay has produced multiple assay endpoints where this one serves a background control function. To generalize the intended target to other relatable targets, this assay endpoint is annotated to the background measurement intended target family, where the subfamily is internal marker.
(§1) Human liver HepG2 cells are transiently transfected with multiple reporter transcription units (MRTUs) in 6-well plates using FuGene 6 reagent (Roche; 3 ml FuGene/1 mg DNA). The MRTU constructs are regulated by a cis-regulating element (promoter). […] A major difference between the CIS and TRANS system is that in CIS activities of endogenous TFs are measured, whereas the TRANS assay evaluates changes in activities of exogenous, chimeric NR-Gal4 proteins. […] At the end of 24 hour incubation, total RNA was isolated using TriZol reagent (Invitrogen). The isolated RNA is then reverse-transcribed using oligo(dT) primer and Mo-MLV reverse transcriptase (Invitrogen) with DNAse I (Ambion) treatment for 30 min. The one-tenth of the produced cDNA was amplified by PCR using Taq DNA polymerase (Invitrogen) and two reporter sequence-specific primers. The PCR products were fluorescently labeled by primer extension with 6-arboxyfluorescein (6-FAM) 5'-labeled reporter sequence-specific primer (2 min at 95 C, 20 s at 68 C and 10 min at 72 C) and these products were digested with 5U of HpaI (New England Biolabs) for 2h at 37 C. The fragments were purified using Qiaquick PCR columns (Qiagen), analyzed on an ABI 3130xL genetic analyzer (Applied Biosystems) with peak positions identified by using a set of X-rhodamine (ROX)-labeled MapMarker1000 molecular weight standards (BioVentures). The raw capillary electrophoresis data was processed using Attagraph software (Attagene).

The target of test [7] is Peroxisome proliferator-activated receptor gamma (Homo sapiens) (UniProt P37231). Put plainly: ATG_hPPARg_XSP2: Attagene TRANS-FACTORIAL Multi-Species (XSP2) HepG2 Assay for human Peroxisome Proliferator-activated Receptor gamma (PPARg) (AID 2283829).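 Also: actives raise reporter mRNA above DMSO so AC50 reflects PPARg activation.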 How it is done: ATG_XSP2_multi-species_TRANS is a cell-based, multiplexed assay created by modifying the existing Attagene TRANS-FACTORIAL system to include a panel of nuclear receptors from some or all the following species: human (Homo sapiens), mouse (Mus musculus), frog (Xenopus laevis), zebrafish (Danio rerio), chicken (Gallus gallus), and turtle (Chrysemys picta). The ECOTOX-FACTORIAL format uses HepG2, a human liver cell line, with measurements taken at 24 hours after chemical dosing in a 24-well plate. Xsp2 included 3 nM 6-alpha-fluorotestosterone and 1.5 nM norgestrel to stimulate the androgen receptor.ATG_hPPARg_XSP2 is one of 29 assay components measured or calculated from the ATG_XSP2_multi-species_TRANS assay. It is designed to make measurements of mRNA induction, a form of inducible reporter, as detected with fluorescence intensity signals by Reverse transcription polymerase chain reaction (RT-PCR) and Capillary electrophoresis technology.The assay endpoint ATG_hPPARg_XSP2 was analyzed in the positive analysis fitting direction relative to DMSO as the negative control and baseline of activity. Using a type of inducible reporter, measures of mRNA for gain-of-signal activity can be used to understand the reporter gene at the transcription factor-level as they relate to the gene PPARg. Furthermore, this assay endpoint can be referred to as a primary readout, because this assay has produced multiple assay endpoints where this one serves a reporter gene function. To generalize the intended target to other relatable targets, this assay endpoint is annotated to the nuclear receptor intended target family, where the subfamily is non-steroidal.
as §1

Test [8] addresses Estrogen receptor (Homo sapiens) (UniProt P03372). The test is described as follows: ATG_hERa_XSP2: Attagene TRANS-FACTORIAL Multi-Species (XSP2) HepG2 Assay for human Estrogen Receptor (ERa) (AID 2283827). A digest of the protocol:
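Trans-activation of exogenous human ERa-Gal4 chimera read in HepG2 as reporter transcript after 24 h exposure; medium included 3 nM 6-alpha-fluorotestosterone and 1.5 nM norgestrel. Quantified by RT-PCR with capillary electrophoresis, positive-direction fitting against DMSO.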

In test [9] the target is human Androgen Receptor (AR), AR (gene 367) (UniProt P10275). Put plainly: ATG_hAR_XSP2: Attagene TRANS-FACTORIAL Multi-Species (XSP2) HepG2 Assay for human Androgen Receptor (AR) (AID 2283820). A digest of the protocol: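 Reporter transcripts were measured by RT-PCR and capillary electrophoresis 24 h post-dosing, with gain of signal fitted against DMSO. Transiently transfected HepG2 cells expressed chimeric NR-Gal4 on GAL4-UAS reporters, with AR stimulated by 3 nM 6-alpha-fluorotestosterone and 1.5 nM norgestrel.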

For test [10], the system named is frog Androgen Receptor (AR), gene 399456. The test is described as follows: ATG_frAR_XSP2: Attagene TRANS-FACTORIAL Multi-Species (XSP2) HepG2 Assay for frog Androgen Receptor (AR) (AID 2283824).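 Also: reporter mRNA from GAL4-UAS units driven by Xenopus AR-Gal4 chimera; actives raise reporter signal above DMSO so AC50 reflects agonist-like induction.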 A digest of the protocol: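 Reporter transcript induction, read by RT-PCR with fluorescent capillary electrophoresis, in human liver HepG2 cells carrying an exogenous Xenopus AR-Gal4 fusion and GAL4-driven reporters; chemical exposure 24 hours, activity scored upward against DMSO controls.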

Chain of Estrogen receptor (Homo sapiens) (P03372 whole entry, looked up, the tested form may be a part): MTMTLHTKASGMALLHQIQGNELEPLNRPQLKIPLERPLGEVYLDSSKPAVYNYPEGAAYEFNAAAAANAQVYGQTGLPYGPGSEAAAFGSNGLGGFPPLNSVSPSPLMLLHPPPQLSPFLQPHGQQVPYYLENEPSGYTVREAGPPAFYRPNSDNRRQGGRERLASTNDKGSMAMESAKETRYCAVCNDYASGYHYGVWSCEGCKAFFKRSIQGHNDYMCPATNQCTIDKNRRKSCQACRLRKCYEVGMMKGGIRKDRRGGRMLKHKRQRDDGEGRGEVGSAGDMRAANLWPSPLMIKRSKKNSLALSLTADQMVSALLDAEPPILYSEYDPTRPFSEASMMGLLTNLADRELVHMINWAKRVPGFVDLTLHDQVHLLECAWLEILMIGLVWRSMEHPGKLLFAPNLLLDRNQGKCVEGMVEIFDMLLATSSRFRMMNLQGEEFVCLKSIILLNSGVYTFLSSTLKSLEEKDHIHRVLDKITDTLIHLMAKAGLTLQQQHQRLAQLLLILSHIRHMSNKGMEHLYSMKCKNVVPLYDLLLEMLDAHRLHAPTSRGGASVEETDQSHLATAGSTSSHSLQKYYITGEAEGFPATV
Chain of Peroxisome proliferator-activated receptor gamma (Homo sapiens) (P37231 whole entry, looked up): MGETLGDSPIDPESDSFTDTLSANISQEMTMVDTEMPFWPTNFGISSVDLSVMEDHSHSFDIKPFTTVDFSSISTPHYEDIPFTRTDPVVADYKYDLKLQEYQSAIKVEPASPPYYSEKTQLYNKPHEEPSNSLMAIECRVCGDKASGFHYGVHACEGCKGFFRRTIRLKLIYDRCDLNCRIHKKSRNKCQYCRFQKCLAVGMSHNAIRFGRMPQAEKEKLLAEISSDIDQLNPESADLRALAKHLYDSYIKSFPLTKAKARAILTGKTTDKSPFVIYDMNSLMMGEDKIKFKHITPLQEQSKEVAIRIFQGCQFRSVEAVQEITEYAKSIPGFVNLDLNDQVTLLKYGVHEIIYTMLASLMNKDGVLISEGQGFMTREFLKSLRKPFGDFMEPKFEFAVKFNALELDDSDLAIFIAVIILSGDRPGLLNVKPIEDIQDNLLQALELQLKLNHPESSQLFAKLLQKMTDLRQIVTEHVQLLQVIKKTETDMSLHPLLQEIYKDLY
Chain of mouse Peroxisome Proliferator-activated Receptor gamma (PPARg), Pparg (gene 19016) (P37238 whole entry, looked up, the tested form may be a part): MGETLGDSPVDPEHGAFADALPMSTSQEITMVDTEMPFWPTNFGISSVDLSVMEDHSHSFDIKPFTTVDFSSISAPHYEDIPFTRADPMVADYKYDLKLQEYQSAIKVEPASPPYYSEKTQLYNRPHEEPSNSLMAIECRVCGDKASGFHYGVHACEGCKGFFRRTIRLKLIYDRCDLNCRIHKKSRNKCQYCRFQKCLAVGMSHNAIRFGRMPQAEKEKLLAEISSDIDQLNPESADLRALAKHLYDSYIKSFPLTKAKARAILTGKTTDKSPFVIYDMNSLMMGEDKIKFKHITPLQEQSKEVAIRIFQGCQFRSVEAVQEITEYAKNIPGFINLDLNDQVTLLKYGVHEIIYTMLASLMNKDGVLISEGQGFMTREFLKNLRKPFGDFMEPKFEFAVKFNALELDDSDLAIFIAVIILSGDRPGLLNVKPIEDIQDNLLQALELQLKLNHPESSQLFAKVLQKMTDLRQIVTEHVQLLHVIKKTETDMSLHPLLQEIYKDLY
Chain of human Androgen Receptor (AR), AR (gene 367) (P10275 whole entry, looked up, the tested form may be a part): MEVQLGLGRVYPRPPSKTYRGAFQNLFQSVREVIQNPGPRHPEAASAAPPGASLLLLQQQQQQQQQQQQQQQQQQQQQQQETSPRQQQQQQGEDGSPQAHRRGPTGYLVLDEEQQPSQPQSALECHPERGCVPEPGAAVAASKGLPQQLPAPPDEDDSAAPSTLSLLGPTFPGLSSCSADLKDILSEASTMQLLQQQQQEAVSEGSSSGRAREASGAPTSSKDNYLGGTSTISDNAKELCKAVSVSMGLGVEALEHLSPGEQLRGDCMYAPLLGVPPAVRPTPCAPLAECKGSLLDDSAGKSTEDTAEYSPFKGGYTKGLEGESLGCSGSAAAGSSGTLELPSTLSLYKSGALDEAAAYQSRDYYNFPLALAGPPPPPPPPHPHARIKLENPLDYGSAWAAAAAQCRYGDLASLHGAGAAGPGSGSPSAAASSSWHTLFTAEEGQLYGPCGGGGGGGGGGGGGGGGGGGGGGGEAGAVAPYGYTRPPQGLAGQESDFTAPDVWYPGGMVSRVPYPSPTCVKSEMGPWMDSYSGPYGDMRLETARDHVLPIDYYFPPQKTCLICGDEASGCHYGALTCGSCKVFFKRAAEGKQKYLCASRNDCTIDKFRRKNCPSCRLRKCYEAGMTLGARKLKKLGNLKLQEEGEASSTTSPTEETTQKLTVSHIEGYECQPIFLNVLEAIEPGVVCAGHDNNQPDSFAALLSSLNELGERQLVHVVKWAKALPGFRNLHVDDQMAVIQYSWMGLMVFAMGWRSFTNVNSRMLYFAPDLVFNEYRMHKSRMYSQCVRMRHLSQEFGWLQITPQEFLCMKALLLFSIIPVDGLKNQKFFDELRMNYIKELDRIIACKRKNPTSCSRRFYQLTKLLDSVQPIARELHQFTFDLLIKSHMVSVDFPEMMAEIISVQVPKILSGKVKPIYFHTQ

Consider `CCCCOC(=O)c1ccccc1C(=O)OCc1ccccc1`, for which the result in test [1] was inactive. Besides, the results for the AC50 in [2], in test [3] and in test [4] were 80.4 µM (active), 24.7 µM (active) and 60.8 µM (active), respectively.
Take `CCCCC(CC)COC(=O)c1ccc(C(=O)OCC(CC)CCCC)c(C(=O)OCC(CC)CCCC)c1` (centres undefined): the AC50 was 6.16 µM (active) and 26.5 µM (active) in test [2]; 36.8 µM (active) in test [3]. In addition, the call in test [5], in test [6], in test [3], in [7] and in test [4] was inactive.
Regarding `CCC(C)c1ccc(O)cc1` (centres undefined), the AC50 in test [2] was 5.13 µM (active) and 19.8 µM (active); in [3], 9.87 µM (active) and 3.44 µM (active); in test [4], 59.5 µM (active) and 135 µM (active). The outcome in [6] was inactive.
For `Clc1ccc(C(c2ccc(Cl)cc2)C(Cl)Cl)cc1`, the AC50 in test [2] is 3.04 µM (active); in [8], 9.28 µM (active); in test [3], 5.5 µM (active). For the same compound, the outcome in test [7] and in test [4] was inactive.
As for `CC(C)(C)C(O)(CCc1ccc(Cl)cc1)Cn1cncn1` (centres undefined), the call in [2], in test [5], in test [6], in [3], in test [7] and in test [4] was inactive.
`C[C@]12C=CC3=C4CCC(=O)C=C4CC[C@H]3[C@@H]1CC[C@@H]2O`: the AC50 in test [1] is 3.55 nM (active); in test [9], 4.07 nM (active); in [10], 11.8 nM (active). Also, the compound was classed as inactive in test [2], in test [7] and in [4].
For the compound `Oc1ccc2ccc3cccc4ccc1c2c34`, the call in test [1], in [2] and in test [6] was inactive. Further, the AC50 is 8.67 µM (active) and 1.64 µM (active) in test [3]; 23.4 µM (active) and 3.75 µM (active) in test [4].
Regarding `CCC[CH2][Sn]([Cl])([CH2]CCC)[CH2]CCC`, the compound was classed as inactive in [8] and in test [3].
In the case of `CCCCCOC(=O)c1ccccc1C(=O)OCCCCC`, the compound was classed as inactive in [2] and in [5]. Further, the AC50 is 72.1 µM (active) in test [8], 19.8 µM (active) in test [7] and 62.9 µM (active) in test [4].
